From PubChem BioAssay (EPA / NIEHS) come the findings set out here.

Read-out in experiment [1]: solute carrier (SLCO1B1), SLCO1B1 (gene 10599)
As to the kind of experiment: LTEA_HepaRG_SLCO1B1: Life Technologies and Expression Analysis (LTEA) Assay for solute carrier (SLCO1B1) using HepaRG (AID 2283530; active = hit-call score of the fitted dose curve at least 0.9, where 1 is the maximum; inactive = score below 0.9). The note with it: mRNA level, 48 h; actives raise or lower the signal. In a few lines: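 Gain or loss of SLCO1B1 mRNA is fitted against the 0.5% DMSO vehicle in human HepaRG liver cells treated 48 h at up to 100 uM in half-log steps. Expression comes from qRT-PCR normalized to endogenous controls.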

Read-out in experiment [2]: sulfotransferase 2A1 (SULT2A1), SULT2A1 (gene 6822)
As to the kind of experiment: LTEA_HepaRG_SULT2A1: Life Technologies and Expression Analysis (LTEA) Assay for sulfotransferase 2A1 (SULT2A1) using HepaRG (AID 2283531; active = hit-call score of the fitted dose curve at least 0.9, where 1 is the maximum; inactive = score below 0.9). The note with it: mRNA level, 48 h; actives raise or lower the signal. In a few lines: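 Cells were plated and cultured 48 h, switched to serum-free induction medium, then dosed in duplicate for 48 h (8 concentrations, max 100 uM). RNA was isolated and SULT2A1 expression measured by qRT-PCR; gain or loss of signal fitted relative to DMSO.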

Read-out in experiment [3]: Transforming Growth Factor (TGFA), TGFA (gene 7039)
As to the kind of experiment: LTEA_HepaRG_TGFA: Life Technologies and Expression Analysis (LTEA) Assay for Transforming Growth Factor (TGFA) using HepaRG (AID 2283532; active = hit-call score of the fitted dose curve at least 0.9, where 1 is the maximum; inactive = score below 0.9). The following applies: mRNA level, 48 h; actives raise or lower the signal. The method, boiled down:
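Differentiated HepaRG cells exposed 48 hours in serum-free induction medium, 0.5% DMSO vehicle, 8-point half-log series from 100 uM, in duplicate. TGFA mRNA by TaqMan qRT-PCR, normalised to ACTB, GAPDH, POLR2A; bidirectional fit versus DMSO.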

Read-out in experiment [4]: Transforming Growth Factor (TGFB1), TGFB1 (gene 7040)
Put plainly: LTEA_HepaRG_TGFB1: Life Technologies and Expression Analysis (LTEA) Assay for Transforming Growth Factor (TGFB1) Transporter using HepaRG (AID 2283533; active = hit-call score of the fitted dose curve at least 0.9, where 1 is the maximum; inactive = score below 0.9). The note with it: mRNA level, 48 h; actives raise or lower the signal. The method, boiled down:
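Expression change of TGFB1 in human HepaRG cells is measured after a 48 h chemical exposure, up to 100 uM in 0.5% DMSO vehicle. Curves are fitted in both directions relative to the DMSO baseline.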

Read-out in the next experiment: TIMP1, TIMP1 (gene 7076)
Put plainly: LTEA_HepaRG_TIMP1: Life Technologies and Expression Analysis (LTEA) Assay for TIMP1 using HepaRG (AID 2283534; active = hit-call score of the fitted dose curve at least 0.9, where 1 is the maximum; inactive = score below 0.9;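 also: TaqMan qRT-PCR signal normalized to ACTB GAPDH and POLR2A housekeeping genes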). The note with it: mRNA level, 48 h; actives raise or lower the signal. In a few lines:
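We dosed human liver HepaRG cultures for 48 hours with up to 100 uM test chemical and measured TIMP1 expression by qRT-PCR. Activity in either direction is fitted relative to the 0.5% DMSO vehicle.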

Read-out in experiment [5]: Tumor necrosis factor receptor 1 (TNFRSF1A), TNFRSF1A (gene 7132)
Put plainly: LTEA_HepaRG_TNFRSF1A: Life Technologies and Expression Analysis (LTEA) Assay for Tumor necrosis factor receptor 1 (TNFRSF1A) using HepaRG (AID 2283535; active = hit-call score of the fitted dose curve at least 0.9, where 1 is the maximum; inactive = score below 0.9). The following applies: mRNA level, 48 h; actives raise or lower the signal. In a few lines:
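Expression of TNFRSF1A in human HepaRG liver cells was measured by qRT-PCR 48 h after chemical dosing (maximum 100 uM). Bidirectional curve fitting used 0.5% DMSO as baseline.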

Read-out in experiment [6]: Thyroid Hormone Responsive (THRSP), THRSP (gene 7069)
Put plainly: LTEA_HepaRG_THRSP: Life Technologies and Expression Analysis (LTEA) Assay for Thyroid Hormone Responsive (THRSP) using HepaRG (AID 2283536; active = hit-call score of the fitted dose curve at least 0.9, where 1 is the maximum; inactive = score below 0.9). The note with it: mRNA level, 48 h; actives raise or lower the signal. In a few lines: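 Differentiated HepaRG cells treated 48 h in serum-free induction medium with 8 half-log concentrations up to 100 uM (0.5% DMSO), duplicates. THRSP mRNA by TaqMan qRT-PCR normalised to ACTB, GAPDH, POLR2A; bidirectional fit versus DMSO.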

Read-out in experiment [7]: Cellular tumor antigen p53 (Homo sapiens) (UniProt P04637)
Put plainly: LTEA_HepaRG_TP53: Life Technologies and Expression Analysis (LTEA) Assay for Tumor Protein P53 (TP53) using HepaRG (AID 2283537; active = hit-call score of the fitted dose curve at least 0.9, where 1 is the maximum; inactive = score below 0.9). The following applies: mRNA level, 48 h; actives raise or lower the signal. The method, boiled down: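 TP53 transcript measured by qRT-PCR, normalized to three housekeeping genes, after 48 h treatment of human HepaRG cultures with chemicals from 100 uM downward in half-log steps (0.5% DMSO vehicle, serum-free induction medium). Up- or down-regulation fitted against DMSO.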

Read-out in experiment [8]: UDP glucuronosyltransferase (UGT1A1), UGT1A1 (gene 54658)
As to the kind of experiment: LTEA_HepaRG_UGT1A1: Life Technologies and Expression Analysis (LTEA) Assay for UDP glucuronosyltransferase (UGT1A1) using HepaRG (AID 2283538; active = hit-call score of the fitted dose curve at least 0.9, where 1 is the maximum; inactive = score below 0.9). The following applies: mRNA level, 48 h; actives raise or lower the signal. In a few lines:
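HepaRG cells, 0.5% DMSO vehicle, 48 h exposure in serum-free induction medium to 8-point half-log series topping at 100 uM, in duplicate. UGT1A1 mRNA by Fluidigm qRT-PCR, normalized to ACTB/GAPDH/POLR2A; bidirectional fit versus DMSO.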

Read-out in experiment [9]: UDP glucuronosyltransferase (UGT1A6), UGT1A6 (gene 54578)
Put plainly: LTEA_HepaRG_UGT1A6: Life Technologies and Expression Analysis (LTEA) Assay for UDP glucuronosyltransferase (UGT1A6) using HepaRG (AID 2283539; active = hit-call score of the fitted dose curve at least 0.9, where 1 is the maximum; inactive = score below 0.9). The note with it: mRNA level, 48 h; actives raise or lower the signal. The method, boiled down: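 Endpoint is UGT1A6 transcript induction or loss in a human liver cell line, quantified by TaqMan qRT-PCR 48 h after dosing. Concentrations ran from 100 uM downward in half-log steps in 0.5% DMSO; activity was fitted in both directions versus vehicle.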

Read-out in experiment [10]: X-box binding protein 1 (XBP1), XBP1 (gene 7494)
As to the kind of experiment: LTEA_HepaRG_XBP1: Life Technologies and Expression Analysis (LTEA) Assay for X-box binding protein 1 (XBP1) using HepaRG (AID 2283540; active = hit-call score of the fitted dose curve at least 0.9, where 1 is the maximum; inactive = score below 0.9). The note with it: mRNA level, 48 h; actives raise or lower the signal. In a few lines: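 Human HepaRG monolayers receive test chemical for 48 h across an eight-point half-log series starting at 100 uM. XBP1 mRNA gain or loss is scored against DMSO by qRT-PCR.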

Experiment [11] in a line: LTEA_HepaRG_LDH_cytotoxicity: Cytotoxicity Assessment in the Life Technologies and Expression Analysis (LTEA) Assay (AID 2283563). In a few lines:
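Human HepaRG hepatic cells are treated with test chemicals for 48 h at up to 100 uM in 0.5% DMSO. Cytotoxicity is scored from medium LDH against the vehicle control.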

Experiment [12] can be described thus: ATG_XTT_Cytotoxicity: Cytotoxicity Assessment in the Attagene TRANS-FACTORIAL HepG2 Assay (AID 2283584). The method, boiled down:
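Transfect HepG2 with GAL4-UAS reporter units, dose compound, incubate 24 h, then measure viable cell number by XTT. Fit concentration response against DMSO baseline.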

Experiment [13] in a line: TOX21_p53_BLA_p2_viability: Viability Assessment in the Tox21 HCT-116 p53 Agonism Beta-lactamase Assay, Phase 2 (AID 2283591).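 Also: actives lower the ATP signal meaning cytotoxicity.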 In a few lines:
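HCT116 p53-bla cells, 4000/well, dosed after 5 h plating (217-fold dilution of DMSO stocks) and incubated 16 h at 37C. Viability taken as cellular ATP by CellTiter-Glo luminescence after 30 min RT; signal loss marks cytotoxicity.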

The target in experiment [14] is Cellular tumor antigen p53 (Homo sapiens) (UniProt P04637). Put plainly: TOX21_p53_BLA_p2_ratio: Tox21 HCT-116 p53 Agonism Beta-lactamase Assay, Ratio, Phase 2 (AID 2283592). In a few lines:
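An inducible beta-lactamase reporter in HCT116 cells signals p53 pathway activation. After 16 h chemical exposure at 37C, cells load CCF4-AM substrate for 2 h at room temperature; activity is the cleaved/uncleaved emission ratio relative to DMSO.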

Experiment [15] can be described thus: TOX21_p53_BLA_p3_viability: Viability Assessment in the Tox21 HCT-116 p53 Agonism Beta-lactamase Assay, Phase 3 (AID 2283593).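 Also: cells exposed to compound for 16 h before reading.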 In a few lines:
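HCT116 cells, 4000/well, dosed 5 h after plating by pin transfer (217-fold dilution from DMSO stock) and incubated 16 h at 37C, 5% CO2. Viability read as ATP luminescence with CellTiter-Glo after 30 min at room temperature.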

The target of experiment [16] is Cellular tumor antigen p53 (Homo sapiens) (UniProt P04637). Put plainly: TOX21_p53_BLA_p3_ratio: Tox21 HCT-116 p53 Agonism Beta-lactamase Assay, Ratio, Phase 3 (AID 2283596). In a few lines:
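HCT116 p53-bla cells (4000/well) given compound in DMSO (217-fold dilution) after 5 h, incubated 16 h at 37C. CCF4-AM substrate 2 h at room temperature; 460/530 nm emission ratio, gain fitted against DMSO.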

Experiment [17] in a line: TOX21_p53_BLA_p4_viability: Viability Assessment in the Tox21 HCT-116 p53 Agonism Beta-lactamase Assay, Phase 4 (AID 2283597).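 Also: hits lower the luminescence signal meaning cytotoxicity.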 In a few lines:
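Compound exposure of HCT116 cells lasts 16 h at 37C, 5% CO2, with DMSO stocks diluted 217-fold. Cellular ATP is then quantified by CellTiter-Glo luminescence after 30 min at room temperature.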

For experiment [18], the target named is Cellular tumor antigen p53 (Homo sapiens) (UniProt P04637). As to the kind of experiment: TOX21_p53_BLA_p5_ratio: Tox21 HCT-116 p53 Agonism Beta-lactamase Assay, Ratio, Phase 5 (AID 2283599). In a few lines:
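HCT-116 p53-bla cells (4000/well) plated 5 h, dosed with compound (217-fold DMSO dilution) for 16 h at 37 C; CCF4-AM substrate 2 h at room temperature. Activity is the 460/530 nm emission ratio (405 nm excitation), fitted in gain-of-signal direction versus DMSO.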

Experiment [19] can be described thus: TOX21_p53_BLA_p5_viability: Viability Assessment in the Tox21 HCT-116 p53 Agonism Beta-lactamase Assay, Phase 5 (AID 2283600). The method, boiled down: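 Counter-readout for cytotoxicity: ATP-dependent luminescence from CellTiter-Glo, read in the beta-lactamase wells after 30 min at RT, following a 16 h compound exposure at 37C.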

Records with an inconclusive call do not appear. Calls of active or inactive are those of the source. The calls were made as follows, unless noted: active = hit-call score of the fitted dose curve at least 0.9, where 1 is the maximum; inconclusive = response in the unintended direction; inactive = score below 0.9.

Sequence of Cellular tumor antigen p53 (Homo sapiens) (P04637 whole entry, looked up): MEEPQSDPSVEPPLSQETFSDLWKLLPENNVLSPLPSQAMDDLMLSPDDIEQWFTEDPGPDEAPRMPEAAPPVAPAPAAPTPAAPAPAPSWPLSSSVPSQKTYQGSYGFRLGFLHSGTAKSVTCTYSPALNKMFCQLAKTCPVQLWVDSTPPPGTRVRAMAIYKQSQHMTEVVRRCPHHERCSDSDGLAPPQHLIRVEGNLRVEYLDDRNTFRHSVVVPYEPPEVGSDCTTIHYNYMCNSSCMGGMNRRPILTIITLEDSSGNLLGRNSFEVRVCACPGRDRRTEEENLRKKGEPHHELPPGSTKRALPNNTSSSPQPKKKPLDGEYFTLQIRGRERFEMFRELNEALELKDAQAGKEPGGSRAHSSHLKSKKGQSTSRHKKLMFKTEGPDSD

Consider `c1ccc2c(c1)Nc1ccccc1S2`, for which the outcome in experiment [1] is “inactive”; in experiment [2], “inactive”; in experiment [3], “inactive”; in experiment [4] it was “inactive”; in the experiment with TIMP1, TIMP1 (gene 7076), “inactive”; in [5], “inactive”. The call in experiment [7], in experiment [9], in [10], in experiment [11], in experiment [12] and in experiment [13] was inactive. For the same compound, the outcome in [14], in experiment [15], in [16], in experiment [17], in experiment [18] and in [19] was inactive. The figures for the AC50 in experiment [6] and in [8] were 32.5 µM (active) and 50 µM (active), respectively.
As for `CC(Cc1ccc(OCC(=O)O)cc1)NCC(O)c1csc(C(F)(F)F)n1` (stereo not given), the outcome was “inactive” in [1]; “inactive” in [2]; “inactive” in experiment [3]; “inactive” with TIMP1, TIMP1 (gene 7076); “inactive” in experiment [5]; “inactive” in experiment [6]. Further, the call in experiment [7], in experiment [8], in experiment [9], in [10], in experiment [11] and in experiment [14] was inactive. Further, the outcome in experiment [16] and in experiment [18] was inactive.
Take `Cc1cccc(N)c1`: the outcome is “inactive” in [1]; “inactive” in [2]; “inactive” in [3]; “inactive” with TIMP1, TIMP1 (gene 7076); “inactive” in [5]; “inactive” in [6]. For the same compound, the compound was classed as inactive in [7], in experiment [8], in experiment [9], in experiment [10], in experiment [11] and in experiment [13]. The result in experiment [14], in [15], in experiment [16], in [17], in [18] and in experiment [19] was inactive.
On to `OCC1CO1` (stereo not given), for which the outcome in experiment [1] is “inactive”; in experiment [2], “inactive”; in experiment [3], “inactive”; with TIMP1, TIMP1 (gene 7076), “inactive”; in experiment [5], “inactive”; in experiment [6], “inactive”. Also, the compound was classed as inactive in experiment [7], in [8], in experiment [9], in experiment [10], in experiment [11] and in [12]. The result in experiment [14], in experiment [15], in [16], in [17], in [18] and in experiment [19] was inactive.
